# From PubChem BioAssay
# PrPC TRFRET – reduces human prion protein on the cell surface | P04156 | cell surface PrPC, TR-FRET read-out | inhibition, % at 13.8 µM | hit rate 0.43% among 370,000; in the data active = inhibition above about 24%; also: 0% = median of the test wells and 100% = reference compound wells
# SSB-PriA inh – K. pneumoniae PriA-SSBct interaction inhibition; inhibition, % at 33 µM; AlphaScreen SSBct-PriA binding, biotinylated peptide; hit rate 0.6% among 430,000; AID 1272365; in the data active = inhibition mostly above about 37%, no sharp cut-off; inactive = mostly below about 20%;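 also: plate controls were negative control peptide for no effect and reference peptide for full effect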
# CCHFV vOTU inh – CCHFV vOTU protease inhibition; inhibition, % at 11.5 µM; hit rate 0.55% among 370,000; Pep-AMC fluorescence; AID 651958; in the data active = inhibition above about 30%; also: 0% = vehicle wells with enzyme and 100% = no enzyme wells
# TcdB inh – TcdB glycohydrolase inhibition; hit rate 0.24% among 350,000; inhibition, % at 9.99 µM; P18177; TcdB glycohydrolase enzymatic assay, plate reader; AID 652162; in the data active = inhibition above about 10%
# Target sequence (P18177 whole entry, looked up): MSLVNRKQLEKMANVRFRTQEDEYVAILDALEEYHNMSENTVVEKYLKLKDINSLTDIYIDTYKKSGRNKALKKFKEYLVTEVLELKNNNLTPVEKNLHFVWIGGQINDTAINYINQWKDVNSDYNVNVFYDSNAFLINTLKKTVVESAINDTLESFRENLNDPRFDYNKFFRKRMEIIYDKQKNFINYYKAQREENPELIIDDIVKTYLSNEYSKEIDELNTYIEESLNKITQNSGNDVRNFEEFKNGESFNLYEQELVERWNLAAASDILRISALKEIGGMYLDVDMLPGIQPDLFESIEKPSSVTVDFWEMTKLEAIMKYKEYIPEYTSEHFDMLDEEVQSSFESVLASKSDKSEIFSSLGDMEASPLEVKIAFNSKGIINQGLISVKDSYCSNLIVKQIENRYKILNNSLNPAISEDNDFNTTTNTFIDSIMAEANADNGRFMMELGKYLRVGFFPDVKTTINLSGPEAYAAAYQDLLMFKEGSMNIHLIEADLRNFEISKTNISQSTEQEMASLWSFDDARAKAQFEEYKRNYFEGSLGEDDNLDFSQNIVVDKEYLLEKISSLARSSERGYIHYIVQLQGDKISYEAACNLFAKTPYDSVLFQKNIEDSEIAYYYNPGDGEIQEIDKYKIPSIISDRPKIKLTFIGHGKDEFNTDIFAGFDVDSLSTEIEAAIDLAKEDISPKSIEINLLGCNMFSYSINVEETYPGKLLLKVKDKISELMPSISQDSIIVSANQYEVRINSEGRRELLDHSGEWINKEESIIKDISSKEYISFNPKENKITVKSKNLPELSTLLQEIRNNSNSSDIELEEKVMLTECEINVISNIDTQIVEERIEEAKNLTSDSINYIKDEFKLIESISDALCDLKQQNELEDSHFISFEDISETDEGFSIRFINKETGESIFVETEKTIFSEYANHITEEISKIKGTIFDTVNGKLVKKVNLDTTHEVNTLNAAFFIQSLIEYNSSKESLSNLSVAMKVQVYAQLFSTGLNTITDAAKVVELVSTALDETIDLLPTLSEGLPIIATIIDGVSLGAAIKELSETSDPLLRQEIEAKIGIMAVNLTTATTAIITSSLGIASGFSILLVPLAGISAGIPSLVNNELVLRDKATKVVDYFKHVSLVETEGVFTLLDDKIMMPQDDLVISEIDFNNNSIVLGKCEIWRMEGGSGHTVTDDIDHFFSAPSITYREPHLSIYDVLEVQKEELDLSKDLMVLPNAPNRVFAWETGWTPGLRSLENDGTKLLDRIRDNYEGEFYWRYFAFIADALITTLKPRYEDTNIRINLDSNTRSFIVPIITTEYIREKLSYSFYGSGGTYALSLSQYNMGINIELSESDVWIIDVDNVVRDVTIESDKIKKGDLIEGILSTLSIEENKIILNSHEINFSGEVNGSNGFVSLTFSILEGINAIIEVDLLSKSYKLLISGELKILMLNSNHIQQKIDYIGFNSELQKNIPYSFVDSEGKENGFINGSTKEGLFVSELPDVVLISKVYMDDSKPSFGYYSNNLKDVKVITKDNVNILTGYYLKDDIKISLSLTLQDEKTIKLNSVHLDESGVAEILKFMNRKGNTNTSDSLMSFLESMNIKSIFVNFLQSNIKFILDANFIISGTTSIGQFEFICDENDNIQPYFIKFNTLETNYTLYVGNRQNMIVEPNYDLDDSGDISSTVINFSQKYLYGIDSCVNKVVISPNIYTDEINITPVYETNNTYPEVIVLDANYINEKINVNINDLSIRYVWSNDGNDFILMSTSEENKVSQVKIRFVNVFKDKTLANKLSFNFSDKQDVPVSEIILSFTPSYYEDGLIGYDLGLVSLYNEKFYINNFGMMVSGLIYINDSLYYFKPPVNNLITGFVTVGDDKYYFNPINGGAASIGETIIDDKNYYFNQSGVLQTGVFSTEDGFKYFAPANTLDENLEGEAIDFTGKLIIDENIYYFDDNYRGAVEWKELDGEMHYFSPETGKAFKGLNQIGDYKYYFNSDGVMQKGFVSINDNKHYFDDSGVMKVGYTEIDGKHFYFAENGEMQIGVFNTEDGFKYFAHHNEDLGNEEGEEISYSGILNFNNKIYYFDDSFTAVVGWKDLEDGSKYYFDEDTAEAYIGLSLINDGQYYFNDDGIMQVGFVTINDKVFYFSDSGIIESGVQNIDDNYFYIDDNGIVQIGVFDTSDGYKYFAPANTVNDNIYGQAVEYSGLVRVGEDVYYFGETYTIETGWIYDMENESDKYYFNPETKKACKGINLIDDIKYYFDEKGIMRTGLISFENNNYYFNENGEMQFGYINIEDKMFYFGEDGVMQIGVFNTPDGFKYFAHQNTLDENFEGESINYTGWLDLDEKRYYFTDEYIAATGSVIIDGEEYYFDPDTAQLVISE
# Vc quorum ag – inducers of Vibrio cholerae quorum light production without autoinducers | activation, % at 18.7 µM | hit rate 0.16% among 350,000 | V. cholerae BH1578 lux reporter, luminescence, 6 h; in the data active = activation mostly above about 9.7%, no sharp cut-off
# VHR inh abs – inhibitors of human VHR1 phosphatase (DUSP3) | recombinant VHR phosphatase, pNPP absorbance | inhibition, % at 13.3 µM | hit rate 0.52% among 290,000; in the data active = inhibition above about 50%
# * marks the source's active call; other numbers are inactive results; i = inactive; x = not tested or not shown. In the library only some 1.5% were active in any assay of this set; here they are far more common.
SMILES,PrPC TRFRET,SSB-PriA inh,CCHFV vOTU inh,TcdB inh,Vc quorum ag,VHR inh abs
CN(C)CCOC(=O)C12CC3(C)CC(C)(CC(C)(C3)C1)C2,-5,2,-8,-1,i,52*
CCCCCCCCCCCC(=O)NC(C(=O)O)C(O)c1ccccc1 (stereo not drawn),-2,97*,15,0,i,-36
O=C(O)C1CCC(CN(Cc2cccc(Br)c2)C(=S)Nc2ccccc2F)CC1 (stereo not drawn),-6,-4,7,12*,0,21
Cc1nn(C(=O)c2ccc(F)cc2)c(C)c1S(=O)(=O)N1CCCC1,x,-2,x,x,x,x
CC(C)(C)c1cc(OC(=O)C2CCCC2)ccc1O,-6,-25,2,4,0,2
CC(C)c1nnc(C2CCN(C(=O)c3ccccc3Cl)CC2)o1,x,-14,x,x,x,x
COC(=O)c1nnn(CC(=O)NC(=O)Nc2c(C)cccc2C)c1C(=O)OC,-1,4,-8,x,i,-6
COc1ccc(-c2csc(CN3CCN(C(=O)c4ccc(Br)o4)CC3)n2)cc1,x,44*,x,x,x,x
Nc1nc2c(c(=O)[nH]1)C(c1ccccc1)C1=C(N2)c2ccccc2C1=O (stereo not drawn),-36,-4,-7,0,i,0
COCCn1c(SCC(=O)Nc2ccc(OC)cc2OC)nc2ccccc2c1=O,13,8,0,1,i,51*
Cc1nnsc1C(=O)NCCn1nc(-c2ccsc2)cc1C1CC1,x,-8,x,x,x,x
O=S1(=O)N=C(NN=Cc2ccccn2)c2ccccc21,x,82*,x,x,x,x
COc1ccc(C(=O)NNC(=O)c2ccccn2)cc1,-5,2,2,0,1,7
O=C(Nc1cccc(Cl)c1)Nc1ccccc1C(=O)O,2,-3,1,4,0,-13
COc1cc(/C=C/C(=O)OCC(=O)c2ccc[nH]2)ccc1O,7,x,8,15*,3,x
CCCCN1C(=O)c2cccc3c(NC(=O)c4cc(=O)c5ccccc5o4)ccc1c23,x,-5,x,x,x,x
Cn1c(N)c(C(=O)COC(=O)c2ccco2)c(=O)n(C)c1=O,-3,20,0,x,0,57*
O=C(c1cc2c(s1)CCCC2)N1CCN(Cc2ccc3c(c2)OCO3)CC1,-4,14,11,x,1,8
O=C(NCc1cccnc1-c1cccs1)Nc1ccccc1C(F)(F)F,x,-5,x,x,x,x
CCCCN(C)S(=O)(=O)c1ccc(C(=O)Nc2nnc(-c3cc(C)n(C)n3)o2)cc1,x,-13,x,x,x,x
C=CCn1cccc(C(=O)Nc2ccc(Cl)cc2)c1=O,13,4,-4,1,-1,20
CC(C)CCN1C(N(C)C)=NC[C@@H]1C,-1,-4,1,0,26*,x
F[B-](F)(F)COCc1ccccc1C#Cc1ccccc1,24,x,8,-2,x,x
O=C(c1ccccc1Cl)N(Cc1ccccn1)c1nc2c(F)cccc2s1,x,-4,x,x,x,x
O=C(Nc1ccncc1)c1ccc(-c2ccccc2)cc1,23,-14,-3,11*,i,12
SMILES,PrPC TRFRET,SSB-PriA inh,CCHFV vOTU inh,TcdB inh,Vc quorum ag,VHR inh abs
O=C(CSc1cccc2cccnc12)Nc1ccc2c(c1)C(=O)c1ccccc1C2=O,x,28,x,x,x,x
CSc1nccc(-c2nn(-c3ccc(Cl)cc3)ccc2=O)n1,x,53*,x,x,x,x
O=C(N/N=C/c1ccc(O)cc1)c1csc2ccccc12,9,x,9,x,18*,16
CSc1ccc(C=NNc2ccc(S(=O)(=O)Nc3ccccc3C(=O)O)cc2[N+](=O)[O-])cc1,7,x,-1,2,-1,x
Cc1[nH]c(=O)[nH]c(=O)c1CCC(=O)Nc1ccc(-c2nn[nH]n2)cc1,x,0,x,x,x,x
COc1ccc(C)cc1NC(=O)C(=O)NCC(c1ccc2c(c1)CCN2C)N(C)C (stereo not drawn),x,53*,x,x,x,x
COc1ccc(C)cc1NC(=O)CS(=O)c1ncc(-c2ccccc2)n1C (stereo not drawn),x,79*,x,x,x,x
Cc1cc(=O)oc2c1c(C)nn2-c1nn[nH]n1,-1,58*,-18,x,i,8
CCC(=C(c1ccc(OC)cc1)c1ccc(OC)cc1)c1cn(CC(O)CN2CCN(C)CC2)c2ccccc12 (stereo not drawn),-23,55*,11,x,0,10
Cc1cc2nc(C)n(CCCN)c2cc1C,8,-5,-5,x,0,51*
COCC(=O)N1CC[C@@H]2[C@@H](CO)N(C)c3ccc(-c4ccccc4)cc3[C@@H]21,x,x,x,13*,x,x
O=C(NC1CCCCC1)C(c1ccc(Cl)cc1)N(C(=O)c1ccccn1)c1cccnc1 (stereo not drawn),x,x,x,x,x,57*
CCN1CCN(c2oc(COc3ccc(-c4ccccc4)cc3)nc2C#N)CC1,1,41*,-10,x,i,-12
Cc1cc(C)c(NC(=O)Cn2ncc3ccccc32)c(C)c1,6,-7,9,-1,i,57*
CCCNc1nc(SCC)nc2c1cnn2CCNC(=O)c1c(-c2ccccc2Cl)noc1C,x,88*,x,x,x,x
CCc1c(-c2ccc(F)cc2)ncn1CCc1ccccc1OC,8,x,2,2,x,x
Cc1cc(C(=O)NN=C2CC(=O)c3ccccc32)c(C)n1-c1ccccc1,x,3,x,x,x,x
COc1ccc(-c2c(C#Cc3ccsc3)c3cc(Br)ccc3n2C)cc1,-3,-13,-6,x,i,x
CC1CCCCN1CCCNC(=O)CN1C(=O)CSc2ccc(S(=O)(=O)N3CCOCC3)cc21 (stereo not drawn),3,9,14,1,0,50*
O=C(CCCS(=O)(=O)c1ccc(F)cc1)Nc1cccc(-c2nc3ccccc3[nH]2)c1,x,-10,x,x,x,x
CCN(CC)c1ccc(NC(=O)c2ccc3c(c2)OCO3)cc1,24,24,5,3,-1,54*
O=C(Nc1ccc2c(c1)OCCO2)C(=O)c1cn(CC(=O)N2CCCC2)c2ccccc12,x,-4,x,x,x,x
CCC(=O)Oc1ccc(N2C(=O)c3ccccc3C2=O)cc1,x,-10,x,x,x,x
O=C(Nc1ccc(Cl)cc1)N1CCCC(c2nnc(-c3ccc4c(c3)OCO4)o2)C1 (stereo not drawn),x,6,x,x,x,x
O=C(O)c1cc(-n2ccnc2)ccn1,x,72*,x,x,x,x
SMILES,PrPC TRFRET,SSB-PriA inh,CCHFV vOTU inh,TcdB inh,Vc quorum ag,VHR inh abs
O=C(NCc1ccccc1)C1Cc2c(-c3cccc(F)c3)ccnc2O1 (stereo not drawn),10,x,7,11*,0,x
COC(=O)C1=C(C)N(Cc2ccccc2)C(=NCCc2c[nH]c3ccccc23)N[C@H]1c1ccccc1,x,47*,x,x,-2,x
COc1ccc(-c2cn3cccnc3n2)cc1NC(=O)c1c(-c2ccccc2Cl)noc1C,x,5,x,x,x,x
CC1CCC/C(=N\NC(=O)COc2ccccc2Cl)C1 (stereo not drawn),-7,x,-8,1,i,51*
N#CC(C(=O)c1ccccc1)=C1CCCN1,x,0,x,x,x,x
Cc1nc(C)c(C(=O)Nc2nc(-c3ccccn3)cs2)s1,x,157*,x,x,x,x
COc1ccc(-c2noc(-c3ccc(=O)n(Cc4c(C)noc4C)c3)n2)cc1F,x,-15,x,x,x,x
